From PubChem
HEK cytotox: Cytotoxic Profiling in HEK 293 Cell Line of Diverse Libraries Using Quantitative High-Throughput Screening; HEK 293 viability, ATP luminescence (CellTiter-Glo), 48-72 h; 94,000 tested, 6.6% active; AID 1345083, 2018; Potency, µM (titrated, usually from 115 µM), for inactives: top-dose activity change, negative = cytotoxicity, usual class: inhibitors; further: nearly all actives have a fitted effect of over 60% in size
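250 HEK 293 cells/well; compound by pintool; incubated 48 or 72 hr at 37 degree Celsius; CellTiter-Glo added, 10 min RT, luminescence imaged.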
Luciferase inh: Firefly luciferase inhibition profiling of diverse chemical library using quantitative high-throughput screening; 76,000 tested, 2.5% active; Luciferin 4-monooxygenase (Photinus pyralis), P08659; purified P. pyralis luciferase, luminescence, biochemical; Potency, µM (doses to about 115 µM), usual class: inhibitors; further: nearly all actives have a fitted effect of over 65% in size
Target sequence (P08659 whole entry, looked up): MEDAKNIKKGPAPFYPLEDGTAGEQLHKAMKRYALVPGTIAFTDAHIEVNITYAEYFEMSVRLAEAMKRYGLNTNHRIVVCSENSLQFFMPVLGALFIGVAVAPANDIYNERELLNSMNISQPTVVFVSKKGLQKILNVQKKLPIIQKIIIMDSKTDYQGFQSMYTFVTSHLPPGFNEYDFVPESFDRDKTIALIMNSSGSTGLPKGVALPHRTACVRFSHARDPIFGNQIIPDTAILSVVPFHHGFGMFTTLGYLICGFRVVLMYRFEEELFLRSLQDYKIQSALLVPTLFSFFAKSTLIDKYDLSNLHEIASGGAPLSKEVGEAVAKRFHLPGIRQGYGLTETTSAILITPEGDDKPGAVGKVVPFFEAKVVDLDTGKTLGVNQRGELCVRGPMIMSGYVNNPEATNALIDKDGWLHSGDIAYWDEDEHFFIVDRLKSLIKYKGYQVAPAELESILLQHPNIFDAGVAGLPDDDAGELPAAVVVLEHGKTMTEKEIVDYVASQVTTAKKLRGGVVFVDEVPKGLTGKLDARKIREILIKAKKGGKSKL
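Inhibitors were tested against purified firefly luciferase in a biochemical, low-substrate format (both substrates at 10uM) and luminescence measured with a CCD imager.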
3T3 cytotox: Cytotoxic Profiling in NIH 3T3 Cell Line of Diverse Libraries Using Quantitative High-Throughput Screening | NIH 3T3 viability, CellTiter-Glo ATP luminescence, 48-72 h | 94,000 tested, 4.3% active | Potency, µM (highest dose often 96.7 µM), for inactives: at the highest dose activity change, negative = cytotoxicity, hits mostly inhibitors; further: nearly all actives have a fitted effect of over 55% in size
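Viability of NIH 3T3 cells after 48 or 72 hr compound treatment at 37 °C was assessed by CellTiter-Glo, with luminescence imaged following a 10 min room-temperature step.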
NPR1 antag: Natriuretic polypeptide receptor (hNpr1) antagonism - Primary qHTS | 76,000 tested, 1.6% active | Atrial natriuretic peptide receptor 1 (Homo sapiens), P16066 | HEK293 hNpr1 GloSensor cGMP, ANP-stimulated luminescence | AID 1347048, 2019 | Potency, µM (top dose mostly 46.3 µM), without a hit: at the top dose activity change, negative = inhibition, actives largely listed as inhibitors; calls by dose curve; further: nearly all actives have a fitted effect of over 60% in size
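HEK293 cells stably expressing human Npr1 and cGMP GloSensor pGS-40F, loaded 2 h with 2% GloSensor reagent, given compound 30 min at room temperature. Luminescence read before and 20 min after 0.1 nM hNppA.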
GPT2 inhibitor: Primary qHTS assay for inhibitors of Glutamate pyruvate transaminase 2 (GPT2) | AID 1671188, 2021 | Potency, µM (doses to about 57.7 µM), for the others: top-dose activity change, negative = inhibition, usual class: inhibitors | Alanine aminotransferase 2 (Homo sapiens), Q8TD30 | Recombinant GPT2, coupled pyruvate oxidase/HRP Amplex Red fluorescence | 100,000 tested, 0.25% active; further: nearly all actives have a fitted effect of over 60% in size
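Recombinant GPT2 (10ng/uL) with 250uM a-KG and 2mM L-alanine, 30 min at room temperature, in HEPES pH 7.5 buffer. Pyruvate detected by pyruvate oxidase/HRP/Amplex Red fluorescence after 30 min in the dark; AOA (50uM) as positive control.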
* marks the source's active call; other numbers are inactive results; [ ] = dose if it differs, or a comment. Shown are actives, neighbours in structure and some others; about 10% of the full set was active somewhere. Unless noted, the call rests on the fitted dose curve; in most records, active means well fitted curve in the direction sought with a large enough effect; inconclusive means small, poorly fitted or top-dose-only effect, or another doubt; inactive means no such curve, though single readings can be large; an effect the other way counts as inactive or inconclusive. On the % scale 0 is the no-effect control and ±100 the full control effect; potency means the concentration at half of the fitted maximal effect.

`CCCCc1cc(C[C@H]2CNCC[C@H]2CC(=O)N(C)Cc2ccccc2)no1` gave HEK cytotox 100µM*, Luciferase inh inactive, 3T3 cytotox inconclusive, NPR1 antag -3.5%[70.6 µM] and GPT2 inhibitor -0.1%[88.5 µM].
CCOc1ccc(NC(=O)Cn2ccn3nc4c(c3c2=O)CC(C)CC4)cc1 (stereo not given) was read as HEK cytotox 39.8µM*, Luciferase inh inactive, 3T3 cytotox 31.6µM*, NPR1 antag 1.8% and GPT2 inhibitor -5.9%.
Screening COCCc1noc(-c2nc(-c3ccccc3F)no2)n1 returned HEK cytotox -11.9%, Luciferase inh 28.2µM*, 3T3 cytotox -1.3%, NPR1 antag -2.0% and GPT2 inhibitor 1.5%.
CN1CC(=O)N(c2ccccc2)Cc2c(NCC(C)(C)C)ncnc21 was read as HEK cytotox -16.7%[172 µM], Luciferase inh inactive, 3T3 cytotox inconclusive, NPR1 antag -1.9%[70.6 µM] and GPT2 inhibitor inactive.
`CCOc1cc(=O)n2c(c1C(=O)NCc1ccccc1Cl)CCCCC2` gave HEK cytotox inconclusive, Luciferase inh inactive, 3T3 cytotox -4.2%, NPR1 antag -2.3% and GPT2 inhibitor -1.5%.
For COc1ccc(-c2ccc3ncc(Nc4ccnc(N5CCOCC5)c4)n3n2)cn1 the results were HEK cytotox 28.2µM*, Luciferase inh inactive, 3T3 cytotox 22.4µM*, NPR1 antag 2.8%[70.6 µM] and GPT2 inhibitor 3.1%[88.5 µM].
Screening CN(Cc1ccccc1)C(=O)c1ccnc(-c2nnc3ccc(N(C)c4ccccc4)nn23)c1 returned HEK cytotox inconclusive, Luciferase inh inactive, 3T3 cytotox -68.2%, NPR1 antag -15.3% and GPT2 inhibitor 0.3%.
For Cc1noc(-c2ccccc2Cl)c1C(=O)NCCOc1ccccc1 the results were HEK cytotox inconclusive, Luciferase inh inactive, 3T3 cytotox inconclusive, NPR1 antag 2.7% and GPT2 inhibitor inactive.
`Cc1ccc(-c2cc3c(ccn3C)c(C(=O)NCc3cccnc3)n2)cn1` gave HEK cytotox inconclusive, Luciferase inh inactive, 3T3 cytotox 35.5µM*, NPR1 antag 7.8%[70.6 µM] and GPT2 inhibitor inactive.
`O=C(C1CCCC1)N1CC[C@](O)(c2ccccc2)[C@H](N2CCCC2)C1` gave HEK cytotox inconclusive, Luciferase inh inactive, 3T3 cytotox inconclusive, NPR1 antag 1.2% and GPT2 inhibitor inactive.
CN1c2cc(C(=O)Nc3cccc(C#N)c3)ccc2C(=O)N2CCCCCC21 (stereo not given) was read as HEK cytotox inconclusive, Luciferase inh 28.2µM*, 3T3 cytotox inconclusive, NPR1 antag 0.0% and GPT2 inhibitor inactive.
Screening N#Cc1ccc(CN2CCCCCCNC(=O)[C@@H]3CCC[C@@H]32)cc1 returned HEK cytotox inconclusive, Luciferase inh inactive, 3T3 cytotox -25.6%, NPR1 antag -12.3% and GPT2 inhibitor inactive.
For CCN1C(=O)C2CC3(CCN(Cc4ccc5[nH]ccc5c4)CC3)CN2C1=O (stereo not given) the results were HEK cytotox -1.6%, Luciferase inh inactive, 3T3 cytotox -2.0%, NPR1 antag 4.4% and GPT2 inhibitor -4.7%.
CN(C)c1ncc2c(n1)C(C)(C(=O)Nc1ccccc1F)CCC2 (stereo not given) was read as HEK cytotox 100µM*, Luciferase inh inactive, 3T3 cytotox inconclusive, NPR1 antag -11.9%[70.6 µM] and GPT2 inhibitor -21.3%[88.5 µM].
Screening COCCNC(=O)c1cc(-c2cccc(C(F)(F)F)c2)c2nncn2n1 returned HEK cytotox 3.2%, 3T3 cytotox -12.3% and GPT2 inhibitor 3.9%.
O=C(NCCC1CCN(C(=O)Nc2ccc(F)cc2F)CC1)c1ccsc1 was read as HEK cytotox inconclusive, Luciferase inh inactive, 3T3 cytotox -2.3%, NPR1 antag -2.0% and GPT2 inhibitor inactive.
For CC(=O)N1C[C@@H]2CCCN3CCC[C@@H]([C@H]23)[C@H]1CCCC(=O)NCc1ccc(N2CCN(C)CC2)cc1 the results were HEK cytotox 7.8%, Luciferase inh inactive, 3T3 cytotox inactive, NPR1 antag -0.3% and GPT2 inhibitor inactive.
For O=C(Cn1cccc1-c1nc(-c2ccc3c(c2)OCO3)no1)N1CCc2ccccc21 the results were HEK cytotox 8.0%, Luciferase inh inactive, 3T3 cytotox -3.4%, NPR1 antag 2.4% and GPT2 inhibitor inactive.
Screening CC(C)(C)CN[C@H]1C[C@@H](Cc2cc(COc3ccccc3)on2)C1(C)C returned HEK cytotox 22.4µM*, Luciferase inh inactive, 3T3 cytotox 28.2µM*, NPR1 antag -11.5%[70.6 µM] and GPT2 inhibitor 2.0%[88.5 µM].
Screening COc1ccc2nc([C@H]3CCN(Cc4ccc(F)c(F)c4)C3)[nH]c2c1 returned HEK cytotox inconclusive, Luciferase inh inactive, 3T3 cytotox inconclusive, NPR1 antag -7.8%[70.6 µM] and GPT2 inhibitor 3.6%[88.5 µM].
O=C(c1nc(-c2ccc(Cl)cc2)c2ccccn12)N1CCN(c2ncccn2)CC1 was read as HEK cytotox inconclusive, Luciferase inh inactive, 3T3 cytotox inconclusive, NPR1 antag -20.1% and GPT2 inhibitor -4.9%.
For COCCn1ncc(N2CCC(NC(=O)c3ccc4c(c3)OCO4)CC2)cc1=O the results were HEK cytotox inactive, Luciferase inh inactive, 3T3 cytotox -0.1%, NPR1 antag -0.6% and GPT2 inhibitor inactive.
For Cc1cc(C)c(CNC(=O)c2cc(-c3ccc(CO)cc3)cc3c2OCCN3C)c(=O)[nH]1 the results were HEK cytotox 89.1µM*, Luciferase inh inactive, 3T3 cytotox 12.6µM*, NPR1 antag 0.4%[70.6 µM] and GPT2 inhibitor inactive.
Cc1cccc(-c2cccc(CN3CCC(NC(=O)c4ccccc4)CC3)c2)c1 was read as HEK cytotox 35.5µM*, 3T3 cytotox 25.1µM* and GPT2 inhibitor inactive.
`COc1ccc(Nc2ccnc(N3CCC(NC(=O)c4ccccc4)CC3)n2)cc1` gave HEK cytotox 35.5µM*, 3T3 cytotox inconclusive and GPT2 inhibitor inactive.
Screening CCOC(=O)C1CCN(C(=O)Cc2ccc(N(Cc3ccccc3)C(=O)c3ccco3)cc2)CC1 returned HEK cytotox 39.8µM*, Luciferase inh inactive, 3T3 cytotox inconclusive, NPR1 antag -23.0% and GPT2 inhibitor -1.0%.
For CCC1C(=O)NCCN1Cc1cn(-c2cccc(F)c2)nc1-c1ccc(C)o1 (stereo not given) the results were HEK cytotox inconclusive, Luciferase inh 28.2µM*, 3T3 cytotox inconclusive, NPR1 antag -7.3% and GPT2 inhibitor -17.2%.
For O=C1NC(=NC2CCCCC2)C2(CCN(Cc3ccc(F)cc3)C2)N1c1cccnc1 (stereo not given) the results were HEK cytotox inactive, 3T3 cytotox 39.8µM* and GPT2 inhibitor -4.4%.
